The source of these data is the antibiotic and cytotoxicity screens of Wong et al. (2023).

Hit rate of the full screen: of about 39,000 compounds, about 3,300 (8.5%) were called active. For the sample, actives were picked, then their nearest neighbours and some compounds at random.

The subject of this test is HepG2. Briefly: cytotoxicity call (relative viability < 0.9). The following applies: 10 µM.
With `Cc1noc(C)c1NC(=O)Nc1ccc2c(c1)C(=O)N([C@H](C)CO)C[C@@H](C)[C@H](CN(C)Cc1ccc3c(c1)OCO3)OCCCC[C@H](C)O2`, the cytotoxicity call is “inactive”.

In the case of `CC(C)CC#Cc1ccc2c(c1)O[C@H](CN(C)C(=O)Cc1ccncc1)[C@H](C)CN([C@H](C)CO)S2(=O)=O`, the cytotoxicity call was “inactive”.

As for `C[C@@H]1CCCCO[C@H](CN(C)S(=O)(=O)c2cccs2)[C@H](C)CN([C@H](C)CO)C(=O)c2cc(NS(=O)(=O)c3ccc(Cl)cc3)ccc2O1`, the cytotoxicity call was “inactive”.

`CC(C)NC(=O)Nc1ccc2c(c1)CC(=O)N([C@@H](C)CO)C[C@H](C)[C@H](CN(C)Cc1ccc(Oc3ccccc3)cc1)O2`: the cytotoxicity call was “inactive”.

Consider `O=C1O[C@@H](c2ccccc2)[C@@H](c2ccccc2)N2[C@@H](c3ccc(O)cc3)[C@]3(C(=O)Nc4ccc(C#CC5=CCCCC5)cc43)[C@@H](C(=O)O)[C@H]12`, for which the cytotoxicity call was “inactive”.

In the case of `COc1ccc(C(C)=O)c(O)c1`, the cytotoxicity call was “inactive”.

Turning to `C[C@@H]1CCCCO[C@@H](CN(C)S(=O)(=O)c2cn(C)cn2)[C@@H](C)CN([C@H](C)CO)C(=O)c2cc(NS(=O)(=O)c3ccccc3)ccc2O1`, the cytotoxicity call was “inactive”.

For the molecule `COc1ccc2c3c(n(c2c1)C)[C@@H](CO)N(CC1CCOCC1)C[C@]13CN(C1)C(=O)c1cccc(c1)F`, the cytotoxicity call is “inactive”.

Regarding `Cc1noc(C)c1NC(=O)N(C)C[C@H]1Oc2ccc(NC(=O)C3CC3)cc2C(=O)N([C@H](C)CO)C[C@@H]1C`, the cytotoxicity call is “inactive”.

Turning to `C[C@@H]1CCCCO[C@H](CN(C)Cc2ccc(Cl)c(Cl)c2)[C@@H](C)CN([C@@H](C)CO)C(=O)c2cc(NC(=O)CCC(F)(F)F)ccc2O1`, the cytotoxicity call was “inactive”.

Turning to `Nc1ncnc2c1ncn2[C@H]1C[C@H](O)[C@@H](CO)O1`, the cytotoxicity call is “inactive”.

As for `COc1ccc(S(=O)(=O)Nc2ccc3c(c2)C(=O)N([C@H](C)CO)C[C@@H](C)[C@@H](CN(C)Cc2ccc(-c4ccccc4)cc2)O3)cc1`, the cytotoxicity call is “active”.

In the case of `COC(=O)[C@H](Cc1ccccc1)N1CC(/C=C/C2CC2)=C[C@@H]1[C@@H](O)CCn1cc(-c2ccc(C(=O)NO)s2)nn1`, the cytotoxicity call was “inactive”.

On to `C[C@@H]1CN([C@@H](C)CO)C(=O)c2ccccc2-c2ccccc2CO[C@@H]1CN(C)C(=O)c1cc(Cl)cc(Cl)c1`, for which the cytotoxicity call is “inactive”.

For the molecule `C[C@H](CO)N1C[C@H](C)[C@@H](CN(C)S(=O)(=O)c2cn(C)cn2)Oc2ccc(NS(C)(=O)=O)cc2CC1=O`, the cytotoxicity call was “inactive”.

`COc1c(C)c2c(c(O)c1CC=C(C)CCC(=O)O)C(=O)OC2`: the cytotoxicity call was “active”.

Consider `C[C@@H]1CCCCO[C@H](CN(C)Cc2ccc(Cl)c(Cl)c2)[C@@H](C)CN([C@H](C)CO)C(=O)c2cc(NC(=O)Cc3ccccc3)ccc2O1`, for which the cytotoxicity call is “active”.

On to `C[C@H](CO)N1C[C@H](C)[C@@H](CN(C)Cc2ccc(Oc3ccccc3)cc2)Oc2ccc(NS(=O)(=O)c3ccc(Cl)cc3)cc2C1=O`, for which the cytotoxicity call is “inactive”.

As to `C[C@@H]1CCCCO[C@@H](CN(C)S(=O)(=O)c2ccc(F)cc2)[C@H](C)CN([C@@H](C)CO)C(=O)c2cc(NC(=O)Nc3ccc(C(F)(F)F)cc3)ccc2O1`, the cytotoxicity call is “inactive”.

Consider `C[C@@H]1CN([C@@H](C)CO)C(=O)CCCn2nncc2CO[C@H]1CN(C)C(=O)Nc1ccc(N2CCN(C)CC2)cc1`, for which the cytotoxicity call was “inactive”.

In the case of `COc1ccc(-c2cnc3c(c2)C(=O)N([C@H](C)CO)C[C@H](C)[C@H](CN(C)C(=O)Cc2cccnc2)O3)cc1`, the cytotoxicity call was “inactive”.

Consider `C[C@@H]1CN([C@@H](C)CO)C(=O)c2cc(NC(=O)Nc3ccc(F)cc3)ccc2O[C@@H]1CN(C)Cc1ccc(Oc2ccccc2)cc1`, for which the cytotoxicity call was “active”.

With `OCc1ccc(-c2cccs2)cc1`, the cytotoxicity call is “inactive”.

On to `C[C@H]1CN([C@@H](C)CO)C(=O)c2cccc(NC(=O)Nc3ccc(C(F)(F)F)cc3)c2O[C@@H]1CN(C)Cc1ccc(C(F)(F)F)cc1`, for which the cytotoxicity call was “active”.

In the case of `C[C@H](CO)N1C[C@H](C)[C@H](CN(C)C(=O)Nc2cccc(Cl)c2Cl)OCc2ccccc2-c2c(n(C)c3ccccc23)C1=O`, the cytotoxicity call was “inactive”.

Take `CC(C)NC(=O)N(C)C[C@@H]1Oc2c(NS(=O)(=O)c3cn(C)cn3)cccc2C(=O)N([C@H](C)CO)C[C@H]1C`: the cytotoxicity call is “inactive”.

As for `COc1ccc(S(=O)(=O)N(C)C[C@@H]2Oc3c(NC(=O)Nc4c(C)noc4C)cccc3C(=O)N([C@H](C)CO)C[C@@H]2C)cc1`, the cytotoxicity call is “inactive”.

For `CCC(=O)N[C@@H]1C=C[C@H](CC(=O)OC)O[C@@H]1CO`, the cytotoxicity call was “inactive”.

For the molecule `C[C@H](CO)N1C[C@H](C)[C@@H](CN(C)S(=O)(=O)c2ccc(Cl)cc2)Oc2ccc(NC(=O)CCCN(C)C)cc2CC1=O`, the cytotoxicity call was “inactive”.

On to `COc1ccc(NC(=O)Nc2ccc3c(c2)CC(=O)N([C@H](C)CO)C[C@H](C)[C@@H](CN(C)Cc2ccc(C(=O)Nc4ccccc4N)cc2)O3)cc1`, for which the cytotoxicity call was “inactive”.

In the case of `O=C(C[C@H]1C[C@H]2c3cc(NS(=O)(=O)c4ccc(F)cc4)ccc3O[C@H]2[C@@H](CO)O1)NCc1ccccn1`, the cytotoxicity call is “inactive”.

On to `COCC(=O)N1C[C@H](C)[C@@H](OC)CN(C)C(=O)c2cc(NC(=O)Nc3ccccc3)ccc2OC[C@H]1C`, for which the cytotoxicity call is “inactive”.

Take `Cc1ccc(NC(=O)CC(C)C)cc1`: the cytotoxicity call is “inactive”.

Regarding `CCNC(=O)[C@@H]1CCCN1C(=O)[C@H](CCCNC(=N)N)NC(=O)[C@H](CC(C)C)NC(=O)[C@@H](COC(C)(C)C)NC(=O)[C@H](Cc1ccc(O)cc1)NC(=O)[C@H](CO)NC(=O)[C@H](Cc1c[nH]c2ccccc12)NC(=O)[C@H](Cc1cnc[nH]1)NC(=O)[C@H]1CCC(=O)N1`, the cytotoxicity call was “inactive”.

Consider `C[C@H]1CN([C@@H](C)CO)C(=O)Cc2cc(NC(=O)C3CCCCC3)ccc2O[C@H]1CN(C)Cc1ccc(C(F)(F)F)cc1`, for which the cytotoxicity call was “inactive”.

On to `CSc1c(-c2ccc(Cl)cc2)[nH]c2ccccc12`, for which the cytotoxicity call was “active”.

For `COCCNC(=O)C[C@@H]1CC[C@H]2[C@@H](COC[C@H](O)CN2S(=O)(=O)c2ccccc2F)O1`, the cytotoxicity call is “inactive”.

With `Cc1noc(C)c1S(=O)(=O)N(C)C[C@H]1OCCCC[C@H](C)Oc2ccc(NC(=O)Nc3ccccc3)cc2C(=O)N([C@H](C)CO)C[C@@H]1C`, the cytotoxicity call is “inactive”.

With `COC1=CC(=O)CC(C)C12Oc1c(Cl)c(OC)cc(OC)c1C2=O` (stereo unspecified), the cytotoxicity call was “active”.

Consider `C[C@@H]1CCCCO[C@H](CN(C)S(=O)(=O)c2ccc(Cl)cc2)[C@@H](C)CN([C@H](C)CO)C(=O)c2cc(NS(=O)(=O)c3ccc(Cl)cc3)ccc2O1`, for which the cytotoxicity call is “inactive”.

As for `Cc1ccc(S(=O)(=O)N(C)C[C@@H]2OCCCC[C@H](C)Oc3ccc(NC(=O)NC4CCCCC4)cc3C(=O)N([C@H](C)CO)C[C@@H]2C)cc1`, the cytotoxicity call is “inactive”.

For the molecule `COc1ccc(NC(=O)N(C)C[C@H]2Oc3ccc(NC(=O)CCCCCC(=O)Nc4ccccc4N)cc3CC(=O)N([C@@H](C)CO)C[C@@H]2C)cc1`, the cytotoxicity call is “inactive”.

On to `C[C@@H]1CN([C@H](C)CO)C(=O)c2cc(NC(=O)Nc3cccc4ccccc34)ccc2O[C@@H]1CN(C)Cc1ccc(Cl)c(Cl)c1`, for which the cytotoxicity call is “inactive”.

On to `C=CCC[C@H](Cc1ccc(F)cc1)C(=O)OC[C@@H](NC(=O)[C@H](CC=C)CC(=O)N(CCO)Cc1ccccc1)c1ccccc1`, for which the cytotoxicity call is “inactive”.

Take `C[C@@H]1CN([C@@H](C)CO)C(=O)Cc2cc(NC(=O)Nc3ccc(C(F)(F)F)cc3)ccc2O[C@H]1CN(C)Cc1ccncc1`: the cytotoxicity call is “inactive”.

On to `C[C@@H]1CN([C@H](C)CO)S(=O)(=O)c2ccc(C#Cc3ccncc3)cc2O[C@H]1CN(C)C(=O)C1CCC1`, for which the cytotoxicity call is “active”.

With `NCc1ccc(S(=O)(=O)O)cc1`, the cytotoxicity call was “inactive”.

Take `O=C1CN(S(=O)(=O)Cc2ccccc2)C[C@@H]2[C@H](c3ccc(C#Cc4ccc(F)cc4)cc3)[C@H](CO)N12`: the cytotoxicity call was “inactive”.

Turning to `COc1ccc(CN(C)C[C@H]2OCCCC[C@@H](C)Oc3ccc(NC(=O)Nc4ccccc4)cc3C(=O)N([C@H](C)CO)C[C@@H]2C)cc1`, the cytotoxicity call was “inactive”.

On to `C[C@@H]1CCCCO[C@@H](CN(C)C(=O)Nc2cccc3ccccc23)[C@H](C)CN([C@@H](C)CO)C(=O)c2cc(NS(=O)(=O)c3cn(C)cn3)ccc2O1`, for which the cytotoxicity call is “inactive”.

Take `COc1ccc(S(=O)(=O)N(C)C[C@H]2OCCCC[C@H](C)Oc3ccc(NC(=O)Nc4c(C)noc4C)cc3C(=O)N([C@H](C)CO)C[C@@H]2C)cc1`: the cytotoxicity call was “inactive”.

For the molecule `COc1ccc(S(=O)(=O)N(C)C[C@@H]2Oc3c(NC(=O)c4ccncc4)cccc3C(=O)N([C@@H](C)CO)C[C@@H]2C)cc1`, the cytotoxicity call was “inactive”.

With `C[C@@H]1CCCCO[C@H](CN(C)Cc2ccc(C(=O)O)cc2)[C@@H](C)CN([C@@H](C)CO)C(=O)c2cc(NC(=O)NC3CCCCC3)ccc2O1`, the cytotoxicity call is “inactive”.

Consider `c1ccc2c([C@@H]3CCCN3)cccc2c1`, for which the cytotoxicity call is “inactive”.

Consider `C[C@H](CO)N1C[C@H](C)[C@H](CN(C)Cc2ccccc2)Oc2ccc(NC(=O)Nc3ccc(C(F)(F)F)cc3)cc2CC1=O`, for which the cytotoxicity call is “active”.

For `C[C@H]1CN([C@@H](C)CO)C(=O)c2cccc(NC(=O)c3ccc(-c4nccs4)cc3)c2O[C@@H]1CN(C)Cc1ccc(-c2ccccc2)cc1`, the cytotoxicity call was “inactive”.

Turning to `CC(C)(C)OC(=O)CC[C@@]12N=C(c3ccc(OCCCO)cc3)O[C@@H]1c1ccccc1CN(Cc1ccccc1)C2=O`, the cytotoxicity call is “active”.

As to `CN1C(=O)c2cc(NC(=O)Nc3ccccc3F)ccc2OC[C@H]2O[C@@H](CC(=O)Nc3cccc(Cl)c3)CC[C@@H]21`, the cytotoxicity call was “active”.

As for `COc1ccc(NC(=O)Nc2cccc3c2O[C@H](CN(C)Cc2ccc(Oc4ccccc4)cc2)[C@@H](C)CN([C@@H](C)CO)C3=O)cc1`, the cytotoxicity call was “inactive”.

As to `C[C@H](CO)N1C[C@H](C)[C@@H](CN(C)Cc2ccc(-c3ccccc3)cc2)Oc2c(NC(=O)c3ccncc3)cccc2C1=O`, the cytotoxicity call is “active”.

Regarding `C[C@@H]1CN([C@@H](C)CO)C(=O)c2cc(NS(=O)(=O)c3ccc(F)cc3)ccc2O[C@@H]1CN(C)S(=O)(=O)c1cccs1`, the cytotoxicity call is “inactive”.

Take `C[C@@H]1CN([C@H](C)CO)C(=O)c2cc(NC(=O)Nc3ccc(C(F)(F)F)cc3)ccc2O[C@@H](C)CCCCO[C@H]1CN(C)C`: the cytotoxicity call was “inactive”.

Consider `O=C(C[C@@H]1CC[C@H]2[C@@H](COC[C@@H](O)CN2C(=O)c2ccccc2F)O1)N1CCN(c2ccccc2)CC1`, for which the cytotoxicity call was “inactive”.

In the case of `c1nc(N2CCOCC2)nc(N2CCOCC2)n1`, the cytotoxicity call was “inactive”.

On to `C[C@H]1CN([C@@H](C)CO)C(=O)c2cc(NC(=O)CCC(F)(F)F)ccc2O[C@H]1CN(C)C(=O)Nc1ccc(C(F)(F)F)cc1`, for which the cytotoxicity call was “active”.

As for `CC1C=CC=CC=CC=CC=CC=CC=CC(OC2OC(C)C(O)C(N)C2O)CC(O)C(C(=O)O)C(O)CC(=O)CC(O)CC(O)CC(O)CC(=O)CCCC(=O)CC(=O)OC1C(C)CC(C)C(O)CC(=O)c1ccc(N)cc1` (stereo unspecified), the cytotoxicity call is “active”.
